In PubChem BioAssay AID521 (Sanford-Burnham Center for Chemical Genomics, 2006):
The whole screen tested about 110,000 compounds, of which about 730 (0.66%) were called active. No stated cut-off is given here; in the data, active means inhibition above about 50%; inconclusive means no clear call, values can overlap the other calls; inactive means below that. The sample as a whole holds a higher share of actives than the screen did.

biological target: Tyrosine-protein phosphatase non-receptor type 7 (Homo sapiens) (UniProt P35236); test: inhibitors of human HePTP phosphatase, primary screen, biochemical, absorbance, leukemia target (AID 521); conditions: recombinant HePTP phosphatase activity, OD absorbance; at 20 µM; stronger effect = higher value;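 further: plate controls were vehicle for no effect and reference inhibitor for full effect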
Sequence (P35236 whole entry, looked up): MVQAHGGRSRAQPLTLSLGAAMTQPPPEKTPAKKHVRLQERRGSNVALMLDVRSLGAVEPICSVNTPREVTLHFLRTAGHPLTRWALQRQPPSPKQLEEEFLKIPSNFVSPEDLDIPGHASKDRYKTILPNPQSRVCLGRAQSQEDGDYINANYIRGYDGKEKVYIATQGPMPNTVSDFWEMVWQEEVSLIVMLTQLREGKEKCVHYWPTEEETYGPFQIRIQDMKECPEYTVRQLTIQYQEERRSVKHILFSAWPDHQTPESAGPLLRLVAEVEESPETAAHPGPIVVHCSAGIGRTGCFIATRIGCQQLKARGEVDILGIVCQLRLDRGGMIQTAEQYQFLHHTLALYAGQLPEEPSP

Row | Structure (SMILES) | inhibition
1 | CCOc1cc(C=C2C(=O)NC(=O)NC2=O)cc(Br)c1OCCOc1ccccc1C | 3.9% (inactive)
2 | C=CCN1C(=O)/C(=C\c2cccn2-c2cccc([N+](=O)[O-])c2)C(=O)NC1=S | 98.9% (active)
3 | C=CCSc1nc2ccccc2c(=O)n1-c1ccccc1OC | 11.5% (inactive)
4 | CCOP(=O)(OCC)C(=C(Cl)Cl)C(C(=O)OC)C(=O)OC | 11.5% (inactive)
5 | COc1cccc(CN2CCN(C(=O)COc3ccccc3)CC2)c1OC | 3.3% (inactive)
